Source: PubChem BioAssay (NCI)
About 79,000 compounds went through this panel and 15% of them were active in at least one assay; those are over-represented in the sample as a whole. Unmarked numbers belong to inactive results. No stated cut-off is given here; in the data, active means growth inhibition above about 70%; inactive means the rest.

Assay: NCI Yeast Anticancer Drug Screen. Data for the rad50 strain (AID 155);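 further: 0% = growth of vehicle-only cultures of the same strain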
Details: S. cerevisiae rad50 strain growth inhibition; at 50.0 µM; hits give high values
Procedure, shortened: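 Inhibition values express reduced yeast growth in compound-treated cultures relative to vehicle-treated controls.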

First: NC(Cc1ccccc1)C(=O)Nc1ccccc1 (stereo not drawn)
Second: C[N+](C)(C)C1=CC=CC=C1.Br[Br-]Br
The growth inhibition of the first is lower: 18.3% for the first, 22.5% for the second.

Compared with `O=c1c2cc([N+](=O)[O-])ccc2[nH]n1Cc1ccccn1`, `Clc1cc(Cl)cc(Nc2nc3ccccc3nc2-c2cccs2)c1` is lower in growth inhibition: 12.5% for the first, -19.3% for the second.

Compared with `CCC(=O)OC1CCC2(C)C(=CCC3C2CCC2(C)C(C(C)CCCC(C)C)CCC32)C1` (stereo not drawn), `C=CCNC(=O)OCCCl` is higher in growth inhibition: 3.1% for the first, 6% for the second.

Compared with `Oc1c(N=Nc2ccccc2)c2ccccc2c2ccc3ccccc3c12`, `NNCCSC1CCCCC1` is higher in growth inhibition: -23.3% for the first, 8.9% for the second.

First: CC(=O)c1ccc(OC(=O)Nc2ccc(Cl)cc2)cc1
Second: CN(C)c1ccc(-c2nc(N)nc3c2CCCC3)cc1
The growth inhibition of the first is higher: 4.8% for the first, -12.7% for the second.

Compared with `O=C1/C(=C/c2ccc3c(c2)CCC3)Cc2cc3c(cc21)CCC3`, `CCCCCCC(=O)OCC` is higher in growth inhibition: -10% for the first, 16.3% for the second.

First: Cc1ccc(C(C)C)c(O)c1NC(=S)N/N=C\c1cc(Cl)ccc1O
Second: O=C(O)c1cc(-c2ccccc2Cl)nc2cc3ccccc3cc12
The growth inhibition of the first is higher: -4.55% for the first, -14.4% for the second.

First: CC1=NN(c2ccccc2)C(=O)/C1=C\c1ccccc1
Second: CC(C)C(=O)CC(c1ccc(Cl)cc1)N1N=C(C(C)C)CC1c1ccc(Cl)cc1 (stereo not drawn)
The growth inhibition of the first is higher: 15.6% for the first, 8.05% for the second.

Compared with `COC(=O)CN(c1c(C)cc(C)c(N)c1C)S(=O)(=O)c1ccccc1`, `COc1ccc(C(=O)C2CC(=O)NC2=O)cc1` (stereo not drawn) is lower in growth inhibition: 0.2% for the first, -11.6% for the second.
